Consider 95 molecules from PubChem BioAssay AID624330 (Southern Research Specialized Biocontainment Screening …, 2012).

About 2,100 (0.62%) of roughly 340,000 compounds were called active. Only a sample is shown. Potency and affinity values are given separately. Unmarked numbers belong to inactive results.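 The calls were made as follows: active = first-screen hits whose inhibition reached a set limit at any dose in the follow-up dose series; inconclusive = inhibition above the set first-screen limit but never retested; inactive = the rest.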

This assay deals with Rac GTPase-activating protein 1 (Homo sapiens) (UniProt Q9H0H5). Briefly: MgcRacGAP GTPase-activating activity inhibitors, confirmation, biochemical, ADP Hunter fluorescence, primary and confirmatory (AID 624330).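 Also: fluorescence reports GDP produced by GAP-driven GTP hydrolysis.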 To be noted: MgcRacGAP-stimulated Rac1 GTP hydrolysis, at 30 µM, stronger effect = higher value, GST-tagged Rac1 F28L mutant substrate.
Rac GTPase-activating protein 1 (Homo sapiens), sequence (Q9H0H5 whole entry, looked up): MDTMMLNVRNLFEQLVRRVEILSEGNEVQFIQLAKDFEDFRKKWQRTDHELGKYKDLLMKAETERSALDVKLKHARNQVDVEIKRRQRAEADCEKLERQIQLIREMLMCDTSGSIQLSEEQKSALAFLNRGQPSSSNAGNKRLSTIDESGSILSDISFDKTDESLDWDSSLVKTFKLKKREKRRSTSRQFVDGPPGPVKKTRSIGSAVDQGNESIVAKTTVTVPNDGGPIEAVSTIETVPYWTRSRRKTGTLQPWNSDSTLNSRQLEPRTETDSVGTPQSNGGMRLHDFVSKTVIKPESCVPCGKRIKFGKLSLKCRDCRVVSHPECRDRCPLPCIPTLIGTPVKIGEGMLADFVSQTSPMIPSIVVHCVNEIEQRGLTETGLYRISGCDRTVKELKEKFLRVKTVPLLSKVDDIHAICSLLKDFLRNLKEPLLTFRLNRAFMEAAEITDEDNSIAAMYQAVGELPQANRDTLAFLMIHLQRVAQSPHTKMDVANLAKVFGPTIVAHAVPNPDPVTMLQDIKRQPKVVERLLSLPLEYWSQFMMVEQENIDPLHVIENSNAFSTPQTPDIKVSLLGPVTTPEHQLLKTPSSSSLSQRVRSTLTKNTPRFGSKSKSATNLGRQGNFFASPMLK
For the molecule `CCCCn1c(N)c(N(CCOC)C(=O)CSCc2ccc(C)cc2)c(=O)[nH]c1=O`, the inhibition – broadly, the relative decrease from the control value, in per cent – was 3.5%.

As to `Cc1ccc(NC(=O)CN(C)S(=O)(=O)c2cccs2)cc1C`, the inhibition was 2.54%. Consider `CCN=C1S/C(=C\c2sccc2C)C(=O)N1CC`, for which the inhibition is 8.79%. For the molecule `CSc1ccccc1C(=O)NCc1ccc2c(c1)OCO2`, the inhibition was 3.84%. Turning to `CC(C(=O)Nc1ccc2c(c1)OCO2)N(C)CC(=O)Nc1ccccc1Cl` (stereo not given), the inhibition was 6.56%. In the case of `COc1ccc2c(c1)[nH]c1c(=O)n(/N=C/c3ccc(OC)c(COc4ccccn4)c3)cnc12`, the inhibition is 6.37%. The figure for `CC(C)N1C(=O)S/C(=C\c2ccc(-c3ccc(Cl)c(C(=O)O)c3)o2)C1=O` is 14.4%; for `CC(C)N1C(=O)S/C(=C/c2ccc(Sc3nc4ccccc4[nH]3)o2)C1=O` it is 12.6%; for `CCc1nc2ccccc2c(=O)n1NC(=O)c1c(O)c2ccccc2n(CC)c1=O` it is 11.3%. In the case of `CCn1c(COc2ccc(Cl)cc2)nnc1SCC(=O)Nc1ccc2c(c1)OCCO2`, the inhibition was 9.81%.

For `O=C(CN1C(=O)S/C(=C\c2ccc(O)cc2)C1=O)c1ccccc1`, the inhibition is 2.23%.

Consider `NC1=NC(=O)C(=Cc2ccccc2)S1`, for which the inhibition was -0.93%. In the case of `COc1ccc(/C=C2/SC(c3ccc(C)cc3)=NC2=O)cc1OC`, the inhibition was 11.7%. The figure for `COc1ccc(/C=C2\SC(c3ccc(C)cc3)=NC2=O)cc1OC` is -0.09%; for `COc1ccc(/C=C2\SC(N)=NC2=O)cc1` it is 3.78%; for `COc1cc(/C=C2\SC(N)=NC2=O)ccc1OCC(=O)Nc1ccccc1C` it is 1.31%. The figure for `COc1cc(/C=C2/SC(=S)N(Cc3ccccc3)C2=O)ccc1O` is 11.1%. For the molecule `COc1ccc(C2=NN(c3ccccc3)C(=O)/C2=C\c2ccc(O)c(OC)c2)cc1`, the inhibition was 4.88%.

For the molecule `COc1ccc(N2CC(C(=O)Nc3nnc(SCC(=O)N4CCOCC4)s3)CC2=O)cc1` (stereo not given), the inhibition was 10.3%. On to `CCCn1c(SCC(=O)Nc2cc(Cl)ccc2OC)nc(O)cc1=O`, for which the inhibition is 4.2%. The figure for `CCOC(=O)C(CC)Sc1nc2c(c(=O)[nH]c(=O)n2C)n1C/C=C(/C)Cl` (stereo not given) is 13.4%; for `CCc1cccc(NC(=O)CSc2nnc(Cc3ccc(OC)cc3)c(=O)[nH]2)c1` it is 6.26%; for `CC(=O)c1cccc(Nc2cc(C)nc3c(C)cc(C)cc23)c1` it is 11%. Consider `CC(=O)Nc1cccc2c1C(=O)N(c1ccccc1C)C2=O`, for which the inhibition was 9.72%. In the case of `Cc1ccnc(NC(=O)Cn2c(=O)oc3ccccc32)c1`, the inhibition was 6.21%.

For the molecule `Cn1cccc1/C=C1\SC(=O)N(c2ccc(O)cc2)C1=O`, the inhibition is 0.13%. On to `Cc1ccc(NC(=O)CN2C(=O)S/C(=C\c3cccn3C)C2=O)cc1`, for which the inhibition is 2.72%. In the case of `N/C(Cc1cccs1)=N\OC(=O)COc1ccc(Br)cc1`, the inhibition is 0.69%. As to `CSc1ccc(CN(C)CC(=O)NCc2ccccc2)cc1`, the inhibition was 4.61%. Next, `CN(CC(=O)NCc1ccc(F)cc1)Cc1cccc(Cl)c1`: 5.16%; `COc1ccc(CNC(=O)CN(C)Cc2ccc(SC)cc2)cc1`: 9.14%; `COc1ccc(CNC(=O)CCOc2ccc(C(C)(C)C)cc2)cc1`: 4.83%. For `Cc1cccc(NC(=O)C2(C)CC3c4ccccc4C2c2ccccc23)c1C` (stereo not given), the inhibition was 4.55%.

For `CC(C)(C)OC(=O)N[C@@H](Cc1ccccc1)C(=O)NCC1CCC(C(=O)N[C@@H](CC(=O)O)C(=O)O)CC1` (stereo not given in full), the inhibition is -2.85%. Next, `O=S(=O)(c1ccccc1)N1CCN(C2CCN(Cc3ccccc3)CC2)CC1`: 9.41%.

For `COc1ccc(S(=O)(=O)N2CCN(Cc3ccccc3)CC2)cc1`, the inhibition was 5.15%. For the molecule `CCOC(=O)N1CCC(N2CCN(S(=O)(=O)c3ccc(C)cc3)CC2)CC1`, the inhibition was 22.2%.

For `O=S(=O)(c1ccc(Cl)cc1)N1CCN(C2CCN(Cc3ccccc3)CC2)CC1`, the inhibition was 2.66%. `CCOC(=O)N1CCC(N2CCN(S(=O)(=O)c3ccc(OC)cc3)CC2)CC1`: the inhibition was 20.1%. Consider `COc1ccccc1N1CCN(C2CCN(S(=O)(=O)c3ccc4ccccc4c3)CC2)CC1`, for which the inhibition was 4.9%. `COc1ccccc1N1CCN(C2CCN(S(=O)(=O)c3ccc(C)cc3)CC2)CC1`: the inhibition was -5.5%. As to `COc1ccc(S(=O)(=O)N2CCN(C3CCN(Cc4ccccc4)CC3)CC2)cc1`, the inhibition is 8.39%.

Consider `O=c1c2ccccc2nnn1CSc1ccccc1F`, for which the inhibition is 8.16%. In the case of `Cc1cccc(C(=O)NCC(=O)NC2CCC(C)CC2)c1` (stereo not given), the inhibition was 3.71%. Take `O=C(CSc1c2c(nc3ccccc13)CCC2)N1CCCC1`: the inhibition was 10.3%. As to `Cc1ccn2cc(CCNC(=O)CC3CCCCC3)nc2c1`, the inhibition is 16%. With `O=C(c1cc(Cl)nc2ccccc12)N1CCCCC1`, the inhibition is 3.41%. In the case of `CCN(CC)c1ccc(C(=O)Nc2cccc(F)c2)cc1`, the inhibition is 15.5%. Regarding `CCN(CC)c1ccc(C(=O)NNC(=O)CCl)cc1`, the inhibition was 9.55%. As for `Cc1ccc(-c2csc(NC(=O)c3ccccc3F)c2C(=O)O)cc1`, the inhibition was 5.32%.

Turning to `COc1cccc(COC(=O)c2cc(S(=O)(=O)N3CCCCC3)ccc2N2CCOCC2)c1OC`, the inhibition was -0.42%.

Regarding `COc1ccc(CCNCc2ccc(OCc3ccccc3)cc2)cc1`, the inhibition was -1.52%. Regarding `COc1ccc(CNS(=O)(=O)CCNCCc2ccccc2)cc1`, the inhibition was 6.36%. With `COc1ccc(CC(=O)NCCN2CCOCC2)cc1`, the inhibition is -0.23%. As for `O=C(Cc1ccc(F)cc1)NCCc1ccccc1`, the inhibition is -3.3%. As to `COc1ccc(CCNC(=O)C(=O)NCCCN2CCOCC2)cc1`, the inhibition was 0.98%.

For the molecule `O=S(=O)(Cc1ccccc1)NCCc1ccc(F)cc1`, the inhibition is -2.46%. On to `O=C(c1ccc(Br)o1)N1CC=C(c2ccccc2)CC1`, for which the inhibition was -9.29%. In the case of `COCCCNC(=O)C1CCCN(S(C)(=O)=O)C1` (stereo not given), the inhibition is 4.1%. The figure for `N=c1c(S(=O)(=O)c2ccc(Br)cc2)cc2c(=O)n3ccccc3nc2n1C1CCCC1` is 3.79%. As for `N#CCC(=O)Nn1c(=S)[nH]c2ccccc2c1=O`, the inhibition is 3.15%. In the case of `CCSCCOC(=O)C1=C(C)NC(=O)NC1c1ccccc1` (stereo not given), the inhibition was 2.5%. In the case of `CCCCNC(=O)CNC(=S)N(Cc1cc(OC)c(OC)c(OC)c1)C1CCCC1`, the inhibition was 5.07%. As to `COc1ccccc1N1CCN(CCCC(=O)c2ccc(F)cc2)CC1`, the inhibition is 8.13%.

`COc1ccc(C(=O)CN2CCN(c3ccc(F)cc3)CC2)cc1`: the inhibition was 11.7%.

`COc1ccccc1N1CCN(CCCCCCOc2ccc(F)cc2)CC1`: the inhibition was 7.05%. As to `COc1ccccc1N1CCN(CCCCOc2ccc(F)cc2)CC1`, the inhibition was 4.56%. With `CCN(CC)S(=O)(=O)c1ccc(NC(=O)C(OC)c2ccccc2)cc1` (stereo not given), the inhibition was 11.8%. The figure for `C/C(=N\Nc1ccccn1)c1ccc(C#N)cc1` is 6.31%; for `Cc1nn(CC(=O)N2CCc3ccccc3C2)c(C)c1[N+](=O)[O-]` it is 4.25%. For the molecule `Nc1ccc(-c2nc3cc(N)ccc3o2)cc1`, the inhibition was 17.5%. Turning to `Nc1ccc(-c2nc3ccccc3o2)cc1`, the inhibition is 4.77%. As to `COc1ccc(CC(=O)OCC(=O)NCc2ccc(Cl)cc2)cc1`, the inhibition is -11.6%. The figure for `COc1cccc(NC(=O)COC(=O)c2ccccc2C(=O)N2CCN(c3ccccc3)CC2)c1` is -5.54%; for `Cc1ccccc1N(CC(=O)N1CCCC1)S(=O)(=O)c1ccc(Cl)cc1` it is 5.47%; for `CCOc1ccc2nc(-c3ccccc3)nc(SCC(=O)Nc3ncc(C)s3)c2c1` it is -5.25%. Consider `O=C(COc1ccc2c3c(c(=O)oc2c1)CCC3)N1CCCC1`, for which the inhibition is 11.2%. For `CSc1ncccc1C(=O)NCC1CCCCC1`, the inhibition was 6.8%.

Consider `COc1cc2c(cc1NC(=O)C(F)(F)F)-c1ccc(NC(=O)C(F)(F)F)cc1C2`, for which the inhibition is 4.33%. For the molecule `CC(C)C(=O)Nc1ccc2c(c1)Cc1cc(NC(=O)C(C)C)ccc1-2`, the inhibition is 12.2%. The figure for `COc1ccc(NC(=O)CCNC(=O)c2ccccc2Cl)cc1OC` is 9.17%; for `Cc1ccc(/C=N\NC(=O)CC(=O)NCCc2ccccc2)cc1` it is -1.99%; for `O=C(CNC(=O)C(c1ccccc1)c1ccccc1)N/N=C\c1cccc(O)c1` it is 6.95%.

As for `CCOc1ccc(/C=N\NC(=O)CC(=O)NCCc2ccccc2)cc1`, the inhibition is 13%. `COc1cccc(/C=N/NC(=O)CCc2ccccc2)c1`: the inhibition was 8.09%.

On to `COc1ccc(/C=N\NC(=O)CNC(=O)C(c2ccccc2)c2ccccc2)cc1[N+](=O)[O-]`, for which the inhibition was -25.7%. As for `COc1ccc(/C=N/NC(=O)CCc2ccccc2)cc1O`, the inhibition was 26.6%.

On to `COc1cc(C(=O)N/N=C/c2ccc(OC(=O)c3ccccc3Cl)c(OC)c2)ccc1O`, for which the inhibition is 17.8%.

As for `COCCN(C(=O)COC(=O)c1ccc(Br)o1)c1c(N)n(Cc2ccccc2)c(=O)[nH]c1=O`, the inhibition is 7.5%. For the molecule `O=c1[nH]c(CSc2ncccn2)nc2c1cnn2-c1ccccc1`, the inhibition is 9.39%.

Consider `Fc1ccc(-n2cc(CNCCc3cccnc3)c(-c3ccccc3Cl)n2)cc1`, for which the inhibition is 5.92%. Turning to `C=CC[C@@H](CC(=O)N(CCO)Cc1ccccc1)C(=O)N[C@H](COC(=O)[C@@H](CC=C)Cc1ccc(F)cc1)C(C)(C)C`, the inhibition is 4.96%. Regarding `CC1(C)CC(=O)C(CC2C(=O)CC(C)(C)CC2=O)C(=O)C1`, the inhibition is 12.9%. Consider `COC(=O)c1cccnc1SCc1ccccc1`, for which the inhibition is 3.27%. Turning to `CCOc1ncccc1C(=O)Nc1cccc(S(=O)(=O)N2CCOCC2)c1`, the inhibition was 3.19%.
